Results taken from PubChem BioAssay (NCATS).
Records with an inconclusive call do not appear. Calls of active or inactive are those of the source. The call rests on the fitted dose curve; in most records, active means well fitted inhibition curve with a large enough effect; inconclusive means small, poorly fitted or top-dose-only effect; inactive means flat fitted curve, though single readings scatter. Where a SMILES comes first, the peptide text is derived from it. Bridges are numbered along the chain shown (N, C = ends). [ ]: non-standard residue; d: D form. NMeY = CN[CH](Cc1ccc(O)cc1)C(=O)O

Tested on: HaCat
Assay: Cytotoxic Profiling of Annotated Libraries Using Quantitative High-Throughput Screening (AID 1296008); further: nearly all actives have a fitted effect of over 60% in size
Details: Five cell lines viability, CellTiter-Glo ATP luminescence, 48-72 h; max response: hits give low values
Method in brief: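 Cells exposed to compounds for 48 or 72 hr at 37 degrees Celsius. Viability read as ATP-coupled luminescence with CellTiter-Glo after 10 min at room temperature.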

| Structure (SMILES) | outcome |
| --- | --- |
| COc1cc2c(c(OC)c1CC=C(C)C)C[C@H](c1ccc(O)cc1O)CO2 | inactive |
| COc1cc(OC)c(/C=C/S(=O)(=O)Cc2ccc(OC)c(NCC(=O)O)c2)c(OC)c1 | inactive |
| COc1c2cc(c(O)c1OC)-c1cc(ccc1O)CCC(O)CCCC2 (centres undefined) | inactive |
| COc1ccc([C@@]2(O)c3c(ccc(CC=C(C)C)c3O)NC(=O)[C@@H]2OC)cc1 | inactive |
| C[C@@H]1CC[C@]2(C(=O)O[C@@H]3O[C@H](CO)[C@@H](O)[C@H](O)[C@H]3O)CC[C@]3(C)C(=CCC4[C@@]5(C)C[C@@H](O)[C@H](O)[C@](C)(C(=O)O)C5CC[C@]43C)[C@@H]2[C@]1(C)O (some centres undefined) | inactive |
| COc1ccc(-c2cnc3ccc(NCc4ccc(S(N)(=O)=O)cc4)nn23)cc1OC | inactive |
| C[C@@]12CC[C@@H]3[C@@](CC[C@H]4[C@@]3(C)CCC[C@@]4(C)C(=O)O)(CC1=O)C2 | inactive |
| C=C(C(=O)O)C1CCC2(C)CCCC(C)(O)C2C1 (centres undefined) | inactive |
| CC1=CC(=O)CC(C)(C)[C@H]1/C=C/C(CO)O[C@@H]1O[C@H](CO)[C@@H](O)[C@H](O)[C@H]1O (some centres undefined) | inactive |
| O=C(O[C@H]1[C@@H]2C=CO[C@@H](O[C@@H]3O[C@H](CO)[C@@H](O)[C@H](O)[C@H]3O)[C@@H]2[C@@]2(CO)O[C@@H]12)c1ccccc1 | inactive |
| CN1CCN(C(=O)c2ccc3cc(CCNc4ncnc5ccc(C#N)cc45)ccc3c2)CC1 | inactive |
| Nc1nc2c(c(N3CCNCC3)n1)CCC1=C2[C@@H]2CCCC[C@@H]2O1 | inactive |
| C=CC1C(OC2OC(CO)C(O)C(O)C2O)OC=C(C(=O)OC)C1CC(=O)OCC1C(C)C(O)CC1C(CO)COC(=O)CC1C(C(=O)O)=COC(OC2OC(CO)C(O)C(O)C2O)/C1=C\C (centres undefined) | inactive |
| Oc1ccc2nc(CN3CCC(Cc4ccccc4F)CC3)[nH]c2c1 | inactive |
| Cc1noc(=O)c2ccc(NC(=O)C(O)(CC(C)(C)c3cccc4c3OCC4)C(F)(F)F)cc12 (centres undefined) | inactive |
| CC(C)S(=O)(=O)N[C@H]1CCOC[C@@H]1c1ccc(-c2ccc(C#N)s2)cc1 | inactive |
| C=C(C(=O)O)[C@H]1C[C@]2(C)[C@@H](O)CC[C@]23O[C@H]1C[C@@H]3C | inactive |
| O=C(O)CCCCCC[C@H]1C(=O)NC(=O)N1CC[C@@H](O)C1CCCCC1 | inactive |
| COc1cc(C(=O)OC[C@H]2O[C@@H](Oc3ccccc3/C=C/C(=O)O)[C@H](O)[C@@H](O)[C@@H]2O)cc(OC)c1OC | inactive |
| C=CC(C)(C)c1[nH]c2cc3c(cc2c1CC1NC(=O)C2=CCCN2C1=O)C=CC(C)(C)O3 (centres undefined) | inactive |

| Structure (SMILES) | outcome |
| --- | --- |
| C/C=C/C=C/C(O)=C1\C(=O)[C@]2(C)C3C(C(=O)CC/C=C/C)=C(O)C4(C)C1[C@]1(C)O[C@@]4(O)[C@@]3(C)O[C@@]12O | inactive |
| COc1ncc2cc(C(=O)Nc3cc(C(=O)NCc4cccc(Cl)c4)ccc3Cl)c(=O)[nH]c2n1 | inactive |
| CC(=O)O[C@H]1CC[C@@]2(C)C(CC[C@@H](C)[C@]23Cc2c(O)cc4c(c2O3)CN([C@@H](CCC(=O)O)C(=O)O)C4=O)C1(C)C (some centres undefined) | inactive |
| N#Cc1cc(F)cc(-c2nc(-c3ccccn3)no2)c1 | inactive |
| CC1=C2C(O)C(=O)OC(c3ccoc3)C2(C)CCC1O (centres undefined) | inactive |
| CC1=CC(=O)[C@]2(O[C@@H]3O[C@@H](C)[C@H](O)[C@@H](O)[C@H]3OC(=O)/C=C/c3ccccc3)C=CO[C@@H](O[C@@H]3O[C@H](CO)[C@@H](O)[C@H](O)[C@H]3O)[C@H]12 | inactive |
| OCc1ccc(O[C@@H]2O[C@H](CO)[C@@H](O)[C@H](O)[C@H]2O)cc1 | inactive |
| Cc1cc(C)c(CNC(=O)c2cc(-c3ccc(CN4CCOCC4)cc3)cc3c2cnn3C2CCCC2)c(=O)[nH]1 | inactive |
| CC1(C)CC[C@]2(C(=O)O[C@@H]3O[C@H](CO)[C@@H](O)[C@H](O)[C@H]3O)CC[C@]3(C)C(=CCC4[C@@]5(C)CC[C@H](O[C@@H]6O[C@H](C(=O)O)[C@@H](O)[C@H](O)[C@H]6O)C(C)(C)C5CC[C@]43C)C2C1 (some centres undefined) | inactive |
| COC(=O)C12C(=O)C(C)=C(O)C1(C)C(C)=CC1C3(CO)CCC(O)C(C)(C)C3CCC12C (centres undefined) | inactive |
| CCC(C)C1NC(=O)C2CCCN2C(=O)C(NC(C)=O)C(C)OC(=O)C(Cc2ccc(OC)cc2)N(C)C(=O)C2CCCN2C(=O)C(C(C)C)NC1=O (centres undefined) (Ac-TPIVP[NMeY](Me); ester 1-C; configuration not given here) | inactive |
| O=C1NC(Cc2c[nH]c3ccccc23)C(=O)NC1Cc1cnc[nH]1 (centres undefined) | inactive |
| Cc1cc(NC(=O)Nc2ccc(F)c(F)c2)n(-c2ccccc2)n1 | inactive |
| CC1(C)CCCC2(C)C1CC(=O)C13CC(CCC12)C(O)(CO)C3 (centres undefined) | inactive |
| COc1cc(/C=C/C=O)cc(OC)c1O[C@@H]1O[C@H](CO)[C@@H](O)[C@H](O)[C@H]1O | inactive |
| O=C(/C=C/c1ccccc1)OC[C@]12O[C@H]1[C@@H](O)[C@@H]1C=CO[C@@H](O[C@@H]3O[C@H](CO)[C@@H](O)[C@H](O)[C@H]3O)[C@@H]12 | inactive |
| O=S(=O)(c1ccccc1)c1cnc2c(N3CCNCC3)cccc2c1 | inactive |
| COc1c(/C=C/C(C)(C)O)ccc2c1C(=O)OCc1cc(C)cc(O)c1O2 | inactive |
| C=C(C(=O)OC)C1C(O)CC2(C)C(O)CCC(=O)C2C1O (centres undefined) | inactive |
